In PubChem BioAssay (EPA / NIEHS) one finds AC50 and outcome data, which are given here for 39 compounds.

More than one record can exist for a structure, and the calls need not agree. Active and inactive are the calls of the source. How the source made its calls: active means hit-call score of the fitted dose curve at least 0.9, where 1 is the maximum; inactive means score below 0.9.

A short description of this test: ATG_NF_kB_CIS: Attagene CIS-FACTORIAL HepG2 Assay for human Nuclear Factor Kappa B (NF-kB) (AID 2282991). Conditions: HepG2 Attagene cis-factorial NF-kB reporter mRNA; actives raise or lower the signal. The protocol:
ATG_CIS is a cell-based, multiplexed-readout assay that uses HepG2, a human liver cell line, with measurements taken at 24 hours after chemical dosing in a 24-well plate.ATG_NF_kB_CIS is one of 52 assay component(s) measured or calculated from the ATG_CIS assay. It is designed to make measurements of mRNA induction, a form of inducible reporter, as detected with fluorescence intensity signals by Reverse transcription polymerase chain reaction (RT-PCR) and Capillary electrophoresis technology.Data from the assay component ATG_NF_kB_CIS was analyzed into 1 assay endpoint. This assay endpoint, ATG_NF_kB_CIS, was analyzed with bidirectional fitting relative to DMSO as the negative control and baseline of activity. Using a type of inducible reporter, measures of mRNA for gain or loss-of-signal activity can be used to understand the reporter gene at the transcription factor-level as they relate to the gene NFKB1. Furthermore, this assay endpoint can be referred to as a primary readout, because this assay has produced multiple assay endpoints where this one serves a reporter gene function. To generalize the intended target to other relatable targets, this assay endpoint is annotated to the dna binding intended target family, where the subfamily is NF-kappa B.
Human liver HepG2 cells are transiently transfected with multiple reporter transcription units (MRTUs) in 6-well plates using FuGene 6 reagent (Roche; 3 ml FuGene/1 mg DNA). The MRTU constructs are regulated by a cis-regulating element (promoter). […] A major difference between the CIS and TRANS system is that in CIS activities of endogenous TFs are measured, whereas the TRANS assay evaluates changes in activities of exogenous, chimeric NR-Gal4 proteins. […] At the end of 24 hour incubation, total RNA was isolated using TriZol reagent (Invitrogen). The isolated RNA is then reverse-transcribed using oligo(dT) primer and Mo-MLV reverse transcriptase (Invitrogen) with DNAse I (Ambion) treatment for 30 min. The one-tenth of the produced cDNA was amplified by PCR using Taq DNA polymerase (Invitrogen) and two reporter sequence-specific primers. The PCR products were fluorescently labeled by primer extension with 6-arboxyfluorescein (6-FAM) 5'-labeled reporter sequence-specific primer (2 min at 95 C, 20 s at 68 C and 10 min at 72 C) and these products were digested with 5U of HpaI (New England Biolabs) for 2h at 37 C. The fragments were purified using Qiaquick PCR columns (Qiagen), analyzed on an ABI 3130xL genetic analyzer (Applied Biosystems) with peak positions identified by using a set of X-rhodamine (ROX)-labeled MapMarker1000 molecular weight standards (BioVentures). The raw capillary electrophoresis data was processed using Attagraph software (Attagene).
A word on the AC50: it is the midpoint of the concentration-response curve, whichever way the signal moves. `O=[N+]([O-])c1cc(C(F)(F)F)c(Cl)c([N+](=O)[O-])c1Nc1ncc(C(F)(F)F)cc1Cl`: the AC50 was 11.9 µM (active) and the outcome was inactive.
Consider `COc1cc(OC)nc(Sc2cccc(Cl)c2C(=O)O)n1`, for which the result was inactive.
As for `CCC(=NOC/C=C/Cl)C1=C(O)CC(C2CCOCC2)CC1=O` (stereo not given), the compound was classed as inactive.
Turning to `FC(F)C(F)(F)OCC(Cn1cncn1)c1ccc(Cl)cc1Cl` (stereo not given), the compound was called inactive.
For `CNC(=O)ON=C(C)SC`, the compound was called inactive.
On the same count and under the same terms, for `COP(=O)(OC)C(O)C(Cl)(Cl)Cl` (stereo not given) the value was “inactive”.
Regarding `N#CSCSC#N`, the result was inactive.
Take `COc1cccc(C(=O)NN(C(=O)c2cc(C)cc(C)c2)C(C)(C)C)c1C`: the call was inactive.
Take `CCc1cccc(CC)c1N(COC)C(=O)CCl`: the result was inactive.
As for `CCOP(=S)(OCC)SCCSCC`, the call was inactive.
On the same count and under the same terms, for `O=c1ccc(=O)[nH][nH]1` the value was “inactive”.
As for `CC(COc1ccc(Oc2ccccc2)cc1)Oc1ccccn1` (stereo not given), the AC50 is 13.8 µM (active).
Take `COc1ccc(C(=CC(=O)N2CCOCC2)c2ccc(Cl)cc2)cc1OC`: the outcome was inactive.
Take `Nc1c(Cl)cc([N+](=O)[O-])cc1Cl`: the AC50 is 59.5 µM (active).
In the case of `CN1COCN(Cc2cnc(Cl)s2)C1=N[N+](=O)[O-]`, the result was inactive.
Consider `CCCOCC(=Nc1ccc(Cl)cc1C(F)(F)F)n1ccnc1`, for which the call was inactive.
Turning to `CCC(CC)Nc1c([N+](=O)[O-])cc(C)c(C)c1[N+](=O)[O-]`, the compound was called inactive.
Take `CCCOc1nn(C(=O)NS(=O)(=O)c2ccccc2C(=O)OC)c(=O)n1C`: the compound was called inactive.
The same measure, in the same setting: under `C#CC(C)(C)NC(=O)c1cc(Cl)cc(Cl)c1` stands “inactive”.
Consider `CC(C)N(C(=O)SCC(Cl)=C(Cl)Cl)C(C)C`, for which the compound was classed as inactive.
Same read-out and setting: under `CC1=NNC(=O)N(/N=C/c2cccnc2)C1` stands “inactive”.
`C=C(C)[C@H]1Cc2c(ccc3c2O[C@@H]2COc4cc(OC)c(OC)cc4[C@@H]2C3=O)O1`: the AC50 is 0.063 µM (active).
Regarding `CCOP(=S)(OCC)Oc1ccc([N+](=O)[O-])cc1`, the result was inactive.
`CCCCOC(=O)[C@@H](C)Oc1ccc(Oc2ccc(C#N)cc2F)cc1`: the call was inactive.
Turning to `O=C(O)c1cc(Oc2ccc(C(F)(F)F)cc2Cl)ccc1[N+](=O)[O-]`, the compound was called inactive.
As for `CN(C)NC(=O)CCC(=O)O`, the compound was classed as inactive.
As to `CON=C(C(=O)OC)c1ccccc1CON=C(C)c1cccc(C(F)(F)F)c1`, the concentration at half-maximal activity (AC50) was 73.1 µM (active).
For the compound `CCCCN(CC)c1c([N+](=O)[O-])cc(C(F)(F)F)cc1[N+](=O)[O-]`, the call was inactive.
Regarding `CNC(=O)ON=C(SC)C(=O)N(C)C`, the compound was classed as inactive.
Take `CC1(C(=O)Nc2ccc(O)c(Cl)c2Cl)CCCCC1`: the compound was called inactive.
For `CC(C)[C@H](C(=O)O[C@H](C#N)c1cccc(Oc2ccccc2)c1)c1ccc(Cl)cc1`, the outcome was inactive.
As for `CNC(=O)Oc1cccc2c1OC(C)(C)O2`, the outcome was inactive.
Turning to `CCOP(=S)(OCC)OC(Cl)C(Cl)(Cl)Cl` (stereo not given), the AC50 was 26.4 µM (active).
In the case of `CCc1cccc(C)c1N(C(=O)CCl)C(C)COC` (stereo not given), the call was inactive.
Turning to `S=C1NCCN1`, the result was inactive.
With `COP(=O)(OC)SCn1c(=O)oc2cc(Cl)cnc21`, the compound was classed as inactive.
In the case of `CCCCOC(=O)c1ccccc1C(=O)O`, the compound was classed as inactive.
In the case of `CCOC(=O)COc1cc(-c2nn(C)c(OC(F)F)c2Cl)c(F)cc1Cl`, the compound was called inactive.
Turning to `CN(C)C(=O)Nc1cccc(C(F)(F)F)c1`, the compound was classed as inactive.
